UGM FP inh: inhibitors of M. tuberculosis UDP-galactopyranose mutase. purified UGM, fluorescence polarization probe displacement. inhibition, % at 10 µM. P9WIQ1. 0.06% of 320,000 active; in the data active = inhibition above about 10%, passing the limit was not always enough
Rv3671c inh: inhibits the M. tuberculosis serine protease Rv3671c; P9WHR9; inhibition, % at 5.96 µM; 0.048% of 320,000 active; in the data active = inhibition above about 38%;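 note: extracellular domain of Rv3671c used as enzyme; 0% = enzyme with DMSO and 100% = no enzyme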
Mtb bLac sens: beta-lactam sensitization of Mtb H37Rv; inhibition, % at 25 µM; 0.27% of 330,000 active; AID 434955; M. tuberculosis H37Rv growth with meropenem, percent inhibition;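 note: growth measured after seven days incubation then overnight dye step; 0% = bacteria only wells and 100% = bacteria with antibiotic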
FBA Mtb inh: inhibits M. tuberculosis FBA enzyme | P9WQA3 | purified M. tuberculosis FBA, fluorescence read-out | inhibition, % at 1 µM | 2.3% of 360,000 active | AID 588726; in the data active = inhibition above about 27%;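 note: 0% = vehicle and 100% = reference inhibitor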
Target sequence (P9WQA3 whole entry, looked up): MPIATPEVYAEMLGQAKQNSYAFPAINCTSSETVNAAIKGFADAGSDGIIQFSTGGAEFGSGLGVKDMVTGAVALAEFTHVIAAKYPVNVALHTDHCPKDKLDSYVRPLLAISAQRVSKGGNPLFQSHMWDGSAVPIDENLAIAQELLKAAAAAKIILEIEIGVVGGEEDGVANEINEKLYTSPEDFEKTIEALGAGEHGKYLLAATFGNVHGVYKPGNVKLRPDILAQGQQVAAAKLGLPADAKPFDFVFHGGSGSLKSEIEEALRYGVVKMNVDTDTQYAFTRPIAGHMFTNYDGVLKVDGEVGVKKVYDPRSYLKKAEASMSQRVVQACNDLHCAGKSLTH
GDH-TPI counter-1: counter-screen for M. tuberculosis FBA inhibitors: GDH-TPI coupled enzymes; 1.2% of 360,000 active; GDH-TPI coupled enzyme counterscreen, NADH absorbance; AID 588335; inhibition, % at 4.8 µM; in the data active = inhibition above about 30%;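 note: 0% = DMSO wells and 100% = wells lacking the enzyme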
Mtb FBA inh conf: Mtb FBA inhibition, confirmed | shares compounds with FBA Mtb inh | purified M. tuberculosis FBA, fluorescence read-out | AID 651616 | 78% of 5,600 active | inhibition, % at 1 µM; in the data active = inhibition above about 27%;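 note: 0% = vehicle wells and 100% = reference inhibitor wells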
GDH-TPI counter-2: inhibits GDH-TPI coupling enzymes, flagging Mtb FBA hits | shares compounds with FBA Mtb inh | GDH-TPI coupled enzyme counterscreen, fluorescence | inhibition, % at 1 µM | 81% of 5,600 active | AID 652141; in the data active = inhibition above about 10%
GDH-TPI dose: counter-screen for M. tuberculosis FBA inhibitors: GDH-TPI dose response | 79% of 170 active | shares compounds with FBA Mtb inh | IC50, µM | GDH-TPI coupled enzyme assay, fluorescence, artifact counterscreen
Active calls of the source: *; ? = inconclusive; . = not tested or not shown; + = active, no number; ! = not active in a repeat. Most compounds without a hit are left out; they make up all but 3.5% or so of the library. Unless noted, the rule behind the calls is not given here.

SMILES	UGM FP inh	Rv3671c inh	Mtb bLac sens	FBA Mtb inh	GDH-TPI counter-1	Mtb FBA inh conf	GDH-TPI counter-2	others
COc1cccc(C2CN(c3ccc(F)cc3F)N=C2c2cccs2)c1OC (stereo not given)	-1	2	9	86*	5	168*	120*
Cc1cc(OCC(=O)NCC(O)c2ccccc2)c2c(C)cc(=O)oc2c1 (stereo not given)	-2	0	6	77*	2	17	-3
COc1ccccc1C(=O)NC1CCN(C(=O)Nc2ccc(C)cc2)CC1	-1	-7	0	-1	-5	.	.
CC(C)Cn1cc(C(=O)N2CCOCC2)c2c3ccccc3n(C)c2c1=O	2	7	-3	41*	5	42*	26*
CNC(=S)N1N=C(c2ccc(Br)cc2)CC1c1ccc(Br)cc1 (stereo not given)	-4	-19	-1	2	24	.	.
CC(=O)Nc1cc(-c2cccc(F)c2)cn2c(-c3ccc(S(C)(=O)=O)cc3)cnc12	.	.	.	71*	13	+	+
O=C(COC(=O)C1CCN(S(=O)(=O)c2ccccc2)CC1)NC(=O)c1ccc(OC(F)F)cc1	2	-8	5	2	2	.	.
O=C(CN1c2cccc3cccc(c23)S1(=O)=O)N1CCOCC1	-1	-6	-3	12	13	.	.
COc1cc(/C=C/c2nc3ccc([N+](=O)[O-])cc3s2)ccc1OCC(=O)O	-4	-4	34	.	.	.	.
CCOc1ccc(-c2cc(C(=O)N3CCCC3)c3ccccc3n2)cc1	-4	1	?	91*	9	152*	131*
COc1ccc(-c2ccc(CCC(=O)O)n2CC(C)C)cc1	2	-5	28	41*	-12	48*	30*
NC(=O)C1CCN(C(=O)c2ccc3c(=O)n(Cc4ccco4)c(SCC(=O)c4ccc(F)cc4)nc3c2)CC1	-3	6	-1	.	.	.	.
Cc1cc(NC(=O)COC(=O)C2CCC(=O)N2)c([N+](=O)[O-])cc1C (stereo not given)	-2	0	0	-1	-8	.	.
N#Cc1c(NCCCO)nc(-c2ccco2)c2c1CCCC2	1	-1	8	27*	6	52*	44*
O=C(COc1ccc2c(c1)C(=O)CC1(CCCCC1)O2)NCc1ccccn1	-1	2	-6	38*	14	82*	58*
CCOc1ccccc1-c1nc(CN2CCCN(C(=O)c3ccco3)CC2)c(C)o1	-2	8	-18	2	4	.	.
O=S(=O)(NCc1ccc(F)cc1)c1ccc(-c2cnc(C3CC3)o2)cc1	3	-7	-9	29*	15	19	16*
COc1ccc(S(=O)(=O)N(C)C[C@H]2Oc3c(NC(=O)C4CCCCC4)cccc3C(=O)N([C@H](C)CO)C[C@@H]2C)cc1	5	2	-5	-1	1	.	.
CCOC(=O)N1CCN(c2nc3ccccn3c(=O)c2C=O)CC1	-2	0	?	2	12	.	.
Cc1cc(C)c2c(N)c(C(=O)NN3CC(=O)N(c4ccccc4F)CC3=O)sc2n1	-1	-1	-5	62*	3	104*	87*
CCN(CC)CCN1C(=O)c2ccccc2NC1c1ccc(F)cc1 (stereo not given)	1	5	-5	45*	13	129*	117*
Cc1c(OCC(=O)N2CCC(C(N)=O)CC2)ccc2c3c(c(=O)oc12)CCCC3	0	7	0	18	10	.	.
COc1ccc(-c2cc(-c3cccnc3)c(C#N)c(N)n2)cc1	3	-1	9	71*	6	135*	106*
O=C(c1ccc2nc3ccc(Cl)cc3c(=O)n2c1)N1CCC2(CC1)OCCO2	-1	4	-12	40*	20	+	+
Cc1cccc(OCC(=O)Nc2ccc(C(=O)Nc3ccccc3C(=O)O)cc2)c1C	0	-49	21	0	-1	.	.
SMILES	UGM FP inh	Rv3671c inh	Mtb bLac sens	FBA Mtb inh	GDH-TPI counter-1	Mtb FBA inh conf	GDH-TPI counter-2	others
CCCCCC(=O)Nc1c(-c2ccc(OC)cc2)c(=O)c2ccccc2n1C	-1	-4	?	28*	21	128*	104*
COc1ccc(-c2sc3ccccc3c2C#CCO)cc1	-1	-21	93	17	8	.	.
COc1ccccc1CCN=C(N)NS(=O)(=O)c1ccc(F)cc1	-1	-8	-8	1	1	.	.
Cc1ccc(C2C=C(c3ccccc3)Nc3nc(N4C(=O)CCC4=O)nn32)cc1 (stereo not given)	.	.	.	22	9	.	.
CCN1CC=C2C(C#N)=C(N)C(C#N)(C#N)C(CCc3ccccc3)C2C1 (stereo not given)	10	6	-3	36*	8	74*	65*
O=C(N/N=C/c1c(O)ccc2ccccc12)c1cccnc1	-1	18	6	-6	6	.	.
Cc1noc(C)c1S(=O)(=O)N(C)C[C@H]1OCCCC[C@H](C)Oc2ccc(NC(=O)CCCN(C)C)cc2C(=O)N([C@H](C)CO)C[C@@H]1C	.	.	.	0	-1	.	.
COP(=O)(OC)c1nc(-c2ccccc2)oc1N1CCOCC1	5	0	-5	89*	-3	83*	56*
Nc1nc2ccccc2n1C(=O)c1ccccc1	-4	5	90	1	6	.	.
COc1ccc2[nH]c3c(c2c1)CCN1C(=O)C(CC(=O)NCCCn2ccnc2)C[C@H](C(=O)N2CCOCC2)[C@@]31C (stereo not given in full)	.	.	.	2	5	.	.
Cn1c(=O)nc2n(Cc3ccccc3)c3ccccc3cc-2c1=O	-3	-13	2	85*	7	72*	52*
CC(CC(=O)O)CC(=O)Nc1nncs1 (stereo not given)	-1	5	0	-1	5	.	.
O=C(CCc1ccccc1)Nc1cccnc1	-2	-2	6	0	-5	.	.
NC1=NC(c2cn[nH]c2-c2cccc(F)c2)n2c(nc3ccccc32)N1 (stereo not given)	0	-1	4	2	1	.	.
COc1ccc(-c2c3c(=O)n(C)c(=O)n(C)c3cn2-c2ccccc2)cc1	0	9	-9	4	8	.	.
Cc1nc(C(F)(F)F)ccc1C(=O)N1CCC1(C)C(=O)NS(=O)(=O)c1ccc(C(C)(C)C)cc1 (stereo not given)	.	.	.	2	13	.	.
COc1cccc2[nH]c(C(=O)NCC3CCCO3)cc12 (stereo not given)	-2	7	-4	32*	-7	126*	97*
Oc1ccc(C2CNCCc3c2cc(O)c(O)c3Cl)cc1 (stereo not given)	0	-2	0	40*!	-1	-2	-7
O=C(NCCCN1CCOCC1)c1cc(-c2ccco2)nc2ccccc12	2	8	1	89*	16	115*	75*
CCCCc1c(C)c(C#N)c2[nH]c3ccccc3n2c1=O	-1	-7	99	77*	10	-4	-5
COc1cc(OC)cc(C(=O)NCCNc2nc3cc(C)cc(C)c3cc2C#N)c1	-2	-7	1	31*	12	-9	-4
CCc1ccc2oc(C(=O)NCCc3ccc(S(N)(=O)=O)cc3)cc(=O)c2c1	4	-11	1	-1	2	.	.
COc1cccc(CNC(=O)c2ccccc2N)c1	1	4	-4	63*	6	59*	54*
O=C(CSc1n[nH]c(=O)[nH]c1=O)N/N=C/C=C\c1ccccc1	1	8	2	-4	13	.	.
CCN(CC)c1ccc(NC(=O)c2ccco2)cc1	3	7	24	-1	6	.	.
